# Results published in PubChem BioAssay AID1851 (National Center for Advancing Translational Sciences (NCATS), 2009).
# Several values for one entry are separate records, joined by “and”; a condition that tells them apart may be missing. Equal entries are not always repeated. Among all 16,000 compounds or so, about 2,600 (16%) were called active. About 20% were inconclusive and are not listed. Only a sample is shown. More than one record can exist for a structure, and the calls need not agree. A number with no mark means an inactive call. Calls come from the whole dose curve; as a rule, active = well fitted curve in the direction sought with a large enough effect; inconclusive = small, poorly fitted or top-dose-only effect, or effect the other way; inactive = no such curve, though single readings can be large or run the other way.
# Target: Cytochrome P450 2D6 (Homo sapiens) (UniProt P10635)
# Experiment: Cytochrome panel assay with activity outcomes
# Conditions: recombinant CYP, pro-luciferin dealkylation, luminescence, p450-cyp2d6; series mostly up to 57.1 µM
# % is set by controls: 0 for no effect and ±100 for the full control effect.
# Cytochrome P450 2D6 (Homo sapiens), sequence (P10635 whole entry, looked up): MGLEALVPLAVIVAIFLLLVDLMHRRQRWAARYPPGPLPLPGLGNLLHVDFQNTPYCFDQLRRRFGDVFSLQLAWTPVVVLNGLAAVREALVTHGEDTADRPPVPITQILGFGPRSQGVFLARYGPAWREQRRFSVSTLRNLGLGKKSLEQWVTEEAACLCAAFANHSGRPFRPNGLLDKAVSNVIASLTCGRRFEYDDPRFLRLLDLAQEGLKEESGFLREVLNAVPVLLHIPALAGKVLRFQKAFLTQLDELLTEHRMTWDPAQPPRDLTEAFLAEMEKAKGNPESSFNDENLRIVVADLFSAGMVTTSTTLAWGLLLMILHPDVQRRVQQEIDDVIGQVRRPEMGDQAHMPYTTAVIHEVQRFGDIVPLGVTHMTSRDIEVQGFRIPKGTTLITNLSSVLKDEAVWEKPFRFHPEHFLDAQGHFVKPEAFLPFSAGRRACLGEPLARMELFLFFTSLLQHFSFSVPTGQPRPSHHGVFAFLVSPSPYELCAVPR
Compound,AC50,"activity, negative = inhibition"
Cc1cccc(N2CCN(C(=O)CSCc3c(C)noc3C)CC2)c1C,inactive,
O=C(N/N=C/c1ccncc1)c1cc2c(ccc3ccccc32)o1,inactive,
C/C(CCN1CCCc2nc(C)c(C)cc21)=N\O[C@@H](C)CN1CCCCc2nc(C)c(C)cc21,,-11.7% [at 11.4 µM]
Cc1nc2c(C#N)c(C)[nH]n2c(=O)c1Cc1ccccc1,inactive,
O=C(Cn1cccc1)NC1CCCCCC1,inactive,
Cc1n[nH]c(=O)[nH]c1=O,inactive,
c1ccc(-c2nc3ccccc3o2)nc1,inactive,
C[C@H]1COC(=O)[C@H]2CCCN2C(=O)[C@@H](C)COC(=O)[C@H](Cc2ccccc2)NC1=O,,2.57% [at 11.4 µM]
COc1nc(/C(N)=N/O)nc(N2CCCCC2)n1,inactive,
NS(=O)(=O)c1cc2c(cc1C(F)(F)F)N[C@H](Cc1ccccc1)NS2(=O)=O,,-5.27% [at 25.6 µM]
O=C1CN(c2nc(-c3ccccc3)c3cc(Br)ccc3n2)c2ccccc2N1,inactive,
Cc1ccc(/C=N/n2c(COc3ccccc3)n[nH]c2=S)s1,inactive,
Cc1cc(C)n(CCCNCC(O)c2ccccc2)n1 (stereo not drawn),7.08 µM (active),
CO[C@H]1COC(=O)C/C=C\[C@@H](C)[C@H](OC)COC(=O)[C@H]2CCCN2C(=O)C/C=C\[C@@H]1C,,18.5% [at 11.4 µM]
NC(=O)c1ccc(N2CCCCC2)c(N2C(=O)C3CC=CCC3C2=O)c1 (stereo not drawn),inactive,
COc1ccc(O[C@H]2C=C[C@@H](c3ccccc3)O[C@H]2COC(=O)CC/C(C)=N\O[C@@H](C)CN2CCCc3nc(C)c(C)cc32)cc1,3.16 µM (active),
O=C1c2ccccc2C(=O)C1c1ccccc1,inactive,
COC(=O)N1CCC2(CCCN(Cc3ccccc3)C2)CC1,10 µM (active),
C=CC[C@@H]1C=C[C@@H](O/N=C\c2ccc(C(=O)N3[C@H](c4ccc(C)cc4)[C@@H](C)CC[C@H]3C(=O)OC)cc2)[C@@H](CO)O1,,5.48% [at 11.4 µM]
CCOC(=O)c1cc(-c2ccc(Cl)cc2)nc2c1c(C)nn2CCC#N,inactive,
CCCNC(=O)OC[C@@H]1O[C@H](CCO/N=C(\C)CCN2CCCc3nc(C)c(C)cc32)C=C[C@@H]1Oc1ccc(OC)cc1,,-18.3% [at 11.4 µM]
COc1ccc(Cc2nnc(NC(=O)CSc3ccc(C)cc3)s2)cc1OC,inactive,

Compound,AC50,"activity, negative = inhibition"
O=C(c1ccccc1)c1ccc(OCC(O)CN2CCN(Cc3ccccc3)CC2)cc1 (stereo not drawn),3.16 µM (active),
CC(C)=NO[C@@H](C)CN1CCCCc2nc(C)c(C)cc21,2.51 µM (active),
CCCNC(=O)OC[C@@H]1O[C@H](CCO/N=C(\C)CCN2CCc3nc(-c4ccccc4)c(-c4ccccc4)cc3C2)C=C[C@@H]1Oc1ccc(OC)cc1,,-6.26% [at 11.4 µM]
O=c1c(-c2ccc(F)cc2)nc2cnc(N3CCNCC3)nc2n1C1CC1,inactive,
NC(=S)Nc1cccc2cccnc12,inactive,
COc1ccccc1CNc1cc(-c2cccc(C#N)c2)ncn1,inactive,
O=C1CCCC=C1[C@@H](O)CCOC(c1ccccc1)(c1ccccc1)c1ccccc1,,-20.1% [at 11.4 µM]
C/C(CCN1CCCCc2nc(C)c(C)cc21)=N\O[C@@H](C)c1cn([C@H](CO)Cc2ccccc2)nn1,,-8.6% [at 11.4 µM] and -9.25% [at 11.4 µM]
C[C@@H]1CCN=C(N)S1,inactive,
Nc1cc(N)nc(SCC(=O)c2ccccc2)n1,inactive,
Cc1nn(Cc2c(Cl)cccc2Cl)c(C)c1NC(=O)c1cnn2c(C(F)F)cc(-c3ccccc3)nc12,inactive,
COC(=O)N1CC(=O)N(OC)C1c1ccc(Cl)cc1Cl (stereo not drawn),inactive,
CNS(=O)(=O)c1ccccc1C(=N)c1ccccc1,,19.2% [at 11.4 µM]
Cc1cccc(CCNc2nc3ccccc3n3nnnc23)c1,inactive,
Cc1ccc(/C(O)=C2/C(=O)C(=O)N(CCCn3ccnc3)C2c2ccccn2)cc1 (stereo not drawn),inactive,
CC12CC[C@@H]3c4ccc(OP(=O)(O)O)cc4CCC3C1CCC2=O (stereo partly drawn),,0.651% [at 11.4 µM]
CN(C)CCC=C1c2ccccc2C=Cc2ccccc21,6.31 µM (active),
CO[C@@H]1COC(=O)C/C=C\[C@@H](C)COC(=O)[C@H](Cc2ccccc2)NC(=O)C/C=C\[C@H]1C,,-17% [at 11.4 µM]
c1ccc(SC(Sc2ccccc2)c2ccc3c(c2)OCO3)cc1,3.16 µM (active),
CCCN(CCO)Cc1ccc(F)c(Br)c1,7.94 µM (active),
O=S(=O)(NCc1cccnc1)c1ccc(Cl)nc1,inactive,
CCCCNC(=O)CN1C(=O)NC2(CCCc3ccccc32)C1=O (stereo not drawn),inactive,

Compound,AC50,"activity, negative = inhibition"
Cc1ccc2nc(-c3ccccc3)cc(C(=O)NCCCn3ccnc3)c2c1,5.01 µM (active),
Oc1ccc(Cn2c(-c3ccc(O)cc3)nc3ccccc32)cc1,,1.43% [at 11.4 µM]
CCNc1nc(Oc2c(Cl)cccc2Cl)cc(C(F)(F)F)n1,inactive,
CCOc1ccc(-n2c(=O)[nH]cc(C(=O)N3CCCc4ccccc43)c2=O)cc1,inactive,
CCCC12CN3CC(CCC)(CN(C1)C3C(O)C(O)C(O)CO)C2=O (stereo not drawn),inactive,
OCCN=c1cc(-c2ccccc2)oc2ccc(Cl)cc12,6.31 µM (active),
CCOCC(=O)Nc1cc(-c2cn3cccnc3n2)ccc1C,inactive,
CCc1cc2c(nc1CC)CCN(CC/C(C)=N/O[C@@H](C)c1cc(-c3c(C)cc(C)cc3C)no1)C2,,-13.3% [at 11.4 µM]
CCCCCSc1nncc(=O)[nH]1,inactive,
NNC(=O)CNC(c1ccccc1)c1cc(Br)ccc1NC(=O)c1ccccc1Br (stereo not drawn),7.94 µM (active),
COc1ccc(CC(=O)N2CCN(c3ccc(C4=NNC(=O)CC4C)cc3)CC2)cc1 (stereo not drawn),inactive,
Cc1c(C)c(C)c(CC2(C)CSC2)c(CC2(C)CSC2)c1C,,7.89% [at 11.4 µM]
O=C1c2ccccc2C(=O)N1CC1CCCO1 (stereo not drawn),inactive,
CC1=NNC(=O)C1CCC(=O)N/N=C\c1ccccc1[N+](=O)[O-] (stereo not drawn),inactive,
Nc1nc(=O)c2[nH]cnc2n1O,,-6.92% [at 11.4 µM]
O=C1[C@H]2[C@H]3[C@H](O)[C@H](O)C/C(=N/OC[C@@H](O)COCc4ccco4)[C@@H]3CC[C@@H]2C(=O)N1Cc1ccc2c(c1)OCO2,,0.398% [at 11.4 µM]
COc1ccc(CN[C@H](C)C(=O)O)cc1,,6.89% [at 11.4 µM]
COc1ccc2c3c(ccc2c1)N[C@H](C(=O)O)CC3,,3.59% [at 11.4 µM]
CCc1cc(C(=O)OC)c(NC(=O)CCCC(=O)O)s1,inactive,
Cc1ccc(/C=C2\OC(=O)c3ccccc32)cc1,inactive,
CCn1c(SCc2ccc(C#N)cc2)nnc1-c1ccc(S(=O)(=O)N2CCCCC2)cc1,inactive,
O=C(O)c1ccccc1N/N=C\c1ccnc2ccccc12,inactive,

Compound,AC50,"activity, negative = inhibition"
CO[C@@H]1/C=C\CC(=O)N[C@@H](C)C(=O)OC[C@@H](OC)[C@H](C)/C=C\CC(=O)OC[C@H]1C,,10.8% [at 11.4 µM]
COc1ccc(-c2nc3cnc(N4CCNCC4)nc3n(C3CC3)c2=O)cc1,inactive,
Nc1nc(Sc2ccc([N+](=O)[O-])c3nonc23)c2[nH]cnc2n1,,3.81% [at 11.4 µM]
CC(C)(Oc1ccc([C@@H]2CC2(Cl)Cl)cc1)C(=O)O,inactive,
Cc1cc2c(nc1C)CCCN2C[C@H](O)CN1CCCc2nc(-c3ccc(Br)cc3)ccc21,3.16 µM (active),-14.3% [at 11.4 µM]
Cc1cccc(C)c1NC(=O)Nc1ccc(S(N)(=O)=O)cc1,,-10.2% [at 11.4 µM]
C/C(=N\NC(=O)c1ccc(Br)cc1)c1ccccc1,inactive,
O=c1ccnc(SCc2ccc(Cl)cc2)[nH]1,,6.62% [at 11.4 µM]
Cc1ccc(-n2[nH]c(=O)c3cccnc32)cc1,inactive,
CCN(CC)CCN1C(=O)C(=O)/C(=C(/O)c2ccc(OC)cc2)C1c1cccs1 (stereo not drawn),14.1 µM (active),
Cc1ccc([N+](=O)[O-])cc1N=C(c1cccc([N+](=O)[O-])c1)N1CCOCC1,inactive,
c1cncc(-c2cc(-c3cc(-c4cccnc4)n[nH]3)[nH]n2)c1,,-12.7% [at 11.4 µM]
CCC(=O)N1CCN(C(=O)c2ccccc2)CC1,inactive,
O=C(c1csnn1)N1CCC2(CC1)CN(c1ccccn1)C2,12.6 µM (active),
Cc1cc(C)cc(C(=N)c2ccccc2Cc2cccc3ccccc23)c1,,5.99% [at 11.4 µM]
CCOC(=O)CSc1cc(CS(=O)c2ccc(Cl)cc2)nc(-c2ccccc2)n1 (stereo not drawn),14.1 µM (active),
O=C(Nc1ccccc1)[C@@]12C[C@@H]1/C(=N/O)c1ccccc1O2,inactive,
COc1ccc(-n2c(=O)c(C)nc3cnc(OC)nc32)cc1,inactive,
CCCc1cc(=O)[nH]c(=S)[nH]1,inactive,
COc1cccc([C@H]2Oc3ccc(OC)cc3/C(=N\O[C@@H]3O[C@H](COC(C)=O)[C@H](OC(C)=O)[C@H](OC(C)=O)[C@H]3OC(C)=O)[C@@H]2O)c1,3.16 µM (active),
Cc1ccc2nc(N/N=C\c3cccc(C)n3)cc(C)c2c1,3.16 µM (active),
